# Laboratory results published in PubChem BioAssay (Tox21).
# Values joined by “and” are separate entries in the source; they are usually repeats but may differ in a detail not shown here. Equal values may be shown once. Results filed as inconclusive are left out. A call without a number means that no potency is given here. The source holds several records for some structures; these can differ, active in one and inactive in another. Active and inactive are the calls of the source. Unless noted, calls come from the whole dose curve; as a rule, active = well fitted curve in the direction sought with a large enough effect in the repeat runs; inconclusive = weak or mixed curves; inactive = no such curve, though single readings can be large; an effect the other way counts as inactive or inconclusive. Residues, ends and D or L forms follow the SMILES beside them.
# Tests used:
# [1] = qHTS assay to identify small molecule antagonists of the estrogen related receptor (ERR) signaling pathway from Tox21 library - cell viability counter screen (AID 1224834); note: nearly all actives have a fitted effect of over 30% in size; note: potency is the fitted concentration of half-maximal effect
# Procedure, shortened: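 In this quantitative HTS format, ERR cells receive compounds in DMSO and are incubated for 17.5 h at 37 C. Live-cell protease activity is then detected with CellTiter-Fluor.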
# [2] = molecular target: Luciferin 4-monooxygenase (Photinus pyralis) (UniProt P08659); experiment: qHTS assay to identify small molecule inhibitors of firefly luciferase (AID 1224835); note: nearly all actives have a fitted effect of over 25% in size; note: potency is the fitted concentration of half-maximal effect
# Procedure, shortened: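 Quantitative HTS format; KM concentrations of both substrates. Purified P. pyralis FLuc activity quantified from luminescence images.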
# [3] = qHTS assay to identify small molecule antagonists of the estrogen related receptor signaling pathway with the pleiotropic PPARgamma coactivator (PGC) from Tox21 10K library - cell viability counter screen (AID 1224840; active = well fitted cell-killing curve with a large enough effect in the repeat runs, not every such curve was filed as active; note: nearly all actives have a fitted effect of over 40% in size; note: potency is the fitted concentration of half-maximal effect)
# Procedure, shortened: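 Viability counter screen, PGC/ERR cells: 17.5 h compound exposure at 37 C, CellTiter-Fluor fluorescence endpoint.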
# [4] = molecular target: Thyrotropin receptor (Homo sapiens) (UniProt P16473); experiment: qHTS assay to identify small molecule agonists of the thyroid stimulating hormone receptor (TSHR) signaling pathway (AID 1224843; calls by dose curve; note: nearly all actives have a fitted effect of over 45% in size)
# Procedure, shortened: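 Compounds are titrated over 15 concentrations, in triplicate, onto TSHR-HEK293 cells seeded at 800/well. Plates sit 30 min at room temperature before cAMP-d2 and anti-cAMP cryptate are added; signal is read after a further hour.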
# [5] = qHTS assay to identify small molecule agonists of the hypoxia (HIF-1) signaling pathway - cell viability counter screen (AID 1224844; calls by dose curve; note: nearly all actives have a fitted effect of over 50% in size)
# Procedure, shortened: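 Same wells as the HIF-1 reporter screen; ME-180 cells carrying HRE-bla, 17 hr treatment at 37C; CellTiter-Glo luminescence read after 30 min at room temperature.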
# [6] = qHTS assay to identify small molecule agonists of H2AX - cell viability counter screen (AID 1224847; calls by dose curve; note: top concentration of the series differs between compounds; nearly all actives have a fitted effect of over 30% in size)
# Procedure, shortened: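 Viability of CHO-K1 (wild type) cells after 3 hr compound exposure was measured by CellTiter-Glo luminescence.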
# [7] = qHTS RealTime-Glo MT Cell Viability Assay in HepG2 cells - 24 hour (AID 1224867); note: nearly all actives have a fitted effect of over 50% in size
# Procedure, shortened: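 Tox21 10K library screened in qHTS format on HepG2 cells carrying RealTime-Glo reagents. Compounds were added after a 5 h preincubation, and the luminescent signal from continuous culture was measured repeatedly during 40 h treatment.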
# [8] = qHTS RealTime-Glo MT Cell Viability Assay in HEK293 cells - 32 hour (AID 1224868); note: top concentration of the series differs between compounds; nearly all actives have a fitted effect of over 50% in size
# Procedure, shortened: (§1)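 Luminescence generated by NanoLuc from substrate produced by living HEK293 cells served as the viability signal. Each value reflects the reading at its stated time point during continuous 40 h compound exposure at 37 C.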
# [9] = A CellTox Green Cytotoxicity Assay to monitor cytotoxicity in HEK293 cells - 0 hour (AID 1224869); note: nearly all actives have a fitted effect of over 50% in size
# Procedure, shortened: (§2)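 Homogeneous no-lysis format: HEK293 cell suspension mixed with CellTox Green reagent, seeded, incubated 5 h at 37 C/5% CO2, then dosed by pintool with compound in DMSO.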
# [10] = qHTS RealTime-Glo MT Cell Viability Assay in HepG2 cells - 40 hour (AID 1224870); note: nearly all actives have a fitted effect of over 50% in size
# Procedure, shortened: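 HepG2 cells mixed with RealTime-Glo MT reagents (NanoLuc plus cell-permeant prosubstrate) were seeded at 600 cells/well, incubated 5 h at 37 C/5% CO2, then pinned with compounds in DMSO; nonlytic luminescence tracked viability during 40 h treatment.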
# [11] = A CellTox Green Cytotoxicity Assay to monitor cytotoxicity in HEK293 cells - 40 hour (AID 1224871); note: nearly all actives have a fitted effect of over 45% in size
# Procedure, shortened: as §2
# [12] = qHTS RealTime-Glo MT Cell Viability Assay in HEK293 cells - 16 hour (AID 1224872)
# Procedure, shortened: as §1
# [13] = qHTS assay to identify small molecule agonists of the constitutive androstane receptor (CAR) signaling pathway - cell viability counter screen (AID 1224836); note: nearly all actives have a fitted effect of over 45% in size
# Procedure, shortened: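 Fluorescence from CellTiter-Fluor indicates live cells after 23 h exposure. The human hepatoma line expresses hCAR and a CYP2B6-2.2kb reporter. Incubation medium contains 0.75 uM PK11195 (final).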
# [14] = qHTS assay to identify small molecule antagonists of the constitutive androstane receptor (CAR) signaling pathway - cell viability counter screen (AID 1224837); note: nearly all actives have a fitted effect of over 45% in size
# Procedure, shortened: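 In quantitative HTS format, compounds at 15 concentrations were applied to HepG2 cells double-transfected with hCAR and CYP2B6-2.2kb under 50 nM CITCO stimulation; live-cell protease activity was read after 23 hr via CellTiter-Fluor.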
# [15] = molecular target: Nuclear receptor subfamily 1 group I member 3 (Homo sapiens) (UniProt Q14994); experiment: qHTS assay to identify small molecule antagonists of the constitutive androstane receptor (CAR) signaling pathway (AID 1224838); note: nearly all actives have a fitted effect of over 40% in size
# Procedure, shortened: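 CITCO-stimulated (50 nM final) HepG2 cells stably transfected with hCAR and CYP2B6-2.2kb luciferase were exposed to compounds at 15 concentrations for 24 h at 37 C/5% CO2. A luciferase reagent was added and luminescence recorded after 30 min.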
# [16] = molecular target: Nuclear receptor subfamily 1 group I member 3 (Homo sapiens) (UniProt Q14994); experiment: qHTS assay to identify small molecule agonists of the constitutive androstane receptor (CAR) signaling pathway (AID 1224839); note: nearly all actives have a fitted effect of over 15% in size; note: potency is the fitted concentration of half-maximal effect;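 for activation: HepG2 cells stably carrying human CAR and a CYP2B6 luciferase reporter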
# Procedure, shortened: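 Stable hCAR/CYP2B6-2.2kb HepG2 line in DMEM with 10% FBS; compounds (15 concentrations) and 0.75 uM PK11195 final, 24 h at 37 C/5% CO2, then ONE-Glo luminescence after 30 min.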
# [17] = qHTS assay to identify small molecule agonists of H2AX (AID 1224845; active = well fitted activation curve with a large enough effect in the signal ratio in the repeat runs, not every such curve was filed as active; the % refers to the signal ratio)
# Procedure, shortened: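 Wild-type CHO-K1 cells plated overnight, then exposed 3 hr at 37C to compounds at 15 concentrations (0.76% DMSO). Lysed, then HTRF anti-pH2AX(S139)-cryptate/anti-H2AX-d2 detection after 24 hr at room temperature; emissions 665 and 620 nm.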
# [18] = qHTS assay to identify small molecule agonists of the hypoxia (HIF-1) signaling pathway (AID 1224846; active = well fitted activation curve with a large enough effect in the signal ratio in the repeat runs, not every such curve was filed as active; the % refers to the signal ratio)
# Procedure, shortened: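 In ME-180 cells bearing an HRE-bla construct, 17 h treatment with DMSO-dissolved compounds at 37C was followed by CCF4-AM loading to quantify reporter induction.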
# [19] = qHTS assay to identify small molecule antagonists of the estrogen related receptor signaling pathway with the pleiotropic PPARgamma coactivator (PGC) from Tox21 10K library (AID 1224841; call rule not given here; note: potency is the fitted concentration of half-maximal effect)
# Procedure, shortened: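 In the PGC/ERR line, DMSO solutions of test chemicals are pin-delivered to 2,000 cells/well six hours after dispensing. Following eighteen hours' incubation, One-Glo reagent is added and luminescence recorded.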
# [20] = qHTS assay to identify small molecule agonists of the estrogen related receptor (ERR) signaling pathway from Tox21 library (AID 1224849; calls by dose curve; note: nearly all actives have a fitted effect of over 15% in size); settings: ERR reporter cell line, ONE-Glo luciferase, 18 h
# Procedure, shortened: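 Reporter cells (ERR, NTP source) treated with Tox21 10K compounds 18 h, 37 C. Readout: ONE-Glo luminescence, 30 min RT.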
# Thyrotropin receptor (Homo sapiens), sequence (P16473 whole entry, looked up): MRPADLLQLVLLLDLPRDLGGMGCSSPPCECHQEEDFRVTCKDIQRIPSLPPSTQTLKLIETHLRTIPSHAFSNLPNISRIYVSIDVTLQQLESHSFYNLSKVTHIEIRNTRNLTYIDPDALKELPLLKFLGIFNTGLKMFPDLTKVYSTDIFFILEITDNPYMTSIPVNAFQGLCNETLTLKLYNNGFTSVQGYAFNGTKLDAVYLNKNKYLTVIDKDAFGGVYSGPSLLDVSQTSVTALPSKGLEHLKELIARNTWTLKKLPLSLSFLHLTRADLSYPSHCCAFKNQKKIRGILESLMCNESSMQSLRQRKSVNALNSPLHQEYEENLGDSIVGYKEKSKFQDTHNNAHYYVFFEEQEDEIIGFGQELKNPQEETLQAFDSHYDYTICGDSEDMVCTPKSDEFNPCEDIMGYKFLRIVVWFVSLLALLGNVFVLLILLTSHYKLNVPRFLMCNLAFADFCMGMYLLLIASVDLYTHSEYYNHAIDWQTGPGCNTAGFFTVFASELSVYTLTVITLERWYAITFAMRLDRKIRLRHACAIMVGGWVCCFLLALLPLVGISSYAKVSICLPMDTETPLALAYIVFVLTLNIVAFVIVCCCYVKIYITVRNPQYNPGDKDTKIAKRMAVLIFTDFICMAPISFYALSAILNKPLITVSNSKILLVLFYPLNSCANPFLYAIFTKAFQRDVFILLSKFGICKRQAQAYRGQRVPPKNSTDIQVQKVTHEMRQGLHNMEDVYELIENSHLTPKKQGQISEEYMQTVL
# Luciferin 4-monooxygenase (Photinus pyralis), sequence (P08659 whole entry, looked up): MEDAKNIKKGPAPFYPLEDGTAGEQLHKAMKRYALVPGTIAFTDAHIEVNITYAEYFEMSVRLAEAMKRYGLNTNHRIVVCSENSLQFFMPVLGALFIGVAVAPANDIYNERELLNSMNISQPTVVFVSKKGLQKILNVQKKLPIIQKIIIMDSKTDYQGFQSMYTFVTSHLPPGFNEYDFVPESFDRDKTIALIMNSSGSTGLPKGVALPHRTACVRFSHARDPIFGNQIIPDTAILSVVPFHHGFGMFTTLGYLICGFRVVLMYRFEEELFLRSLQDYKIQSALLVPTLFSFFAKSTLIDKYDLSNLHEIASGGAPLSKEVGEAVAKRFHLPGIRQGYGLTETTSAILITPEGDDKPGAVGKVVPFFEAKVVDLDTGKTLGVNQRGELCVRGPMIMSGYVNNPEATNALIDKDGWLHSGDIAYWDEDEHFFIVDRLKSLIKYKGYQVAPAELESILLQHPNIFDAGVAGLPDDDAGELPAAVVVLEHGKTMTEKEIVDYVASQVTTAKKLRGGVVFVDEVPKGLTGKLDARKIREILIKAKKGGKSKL
# Nuclear receptor subfamily 1 group I member 3 (Homo sapiens), sequence (Q14994 whole entry, looked up): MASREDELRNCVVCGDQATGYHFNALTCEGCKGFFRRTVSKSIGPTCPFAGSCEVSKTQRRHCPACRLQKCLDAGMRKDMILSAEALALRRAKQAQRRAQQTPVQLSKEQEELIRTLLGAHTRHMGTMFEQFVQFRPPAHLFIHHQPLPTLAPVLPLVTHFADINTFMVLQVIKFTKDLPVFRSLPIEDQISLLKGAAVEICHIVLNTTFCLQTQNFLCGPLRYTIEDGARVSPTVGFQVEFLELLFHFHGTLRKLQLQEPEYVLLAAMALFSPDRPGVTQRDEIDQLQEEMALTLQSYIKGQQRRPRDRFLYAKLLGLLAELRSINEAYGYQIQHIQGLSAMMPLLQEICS
smiles,measurement,setting,value
O=C(O)c1cc(N=Nc2ccc(S(=O)(=O)Nc3ccccn3)cc2)ccc1O,Potency,[1],27.4 µM (active) and 27.3 µM (active) and 23.7 µM (active)
same,Potency,[2],71.3 µM (active) and inactive
same,Potency,[3],30.7 µM (active) and inactive
same,outcome,[4],inactive
same,Potency,[5],inactive
same,outcome,[6],inactive
same,Potency,[7],inactive
same,Potency,[8],inactive
same,outcome,[9],inactive
same,Potency,[10],inactive
same,Potency,[11],inactive
same,Potency,[12],inactive
O=S(=O)(O)c1ccc2cc(O)ccc2c1,Potency,[1],inactive
same,Potency,[2],inactive
same,Potency,[13],inactive
same,Potency,[14],inactive
same,Potency,[15],inactive
same,Potency,[16],inactive
same,Potency,[3],inactive
same,Potency,[5],inactive
same,outcome,[17],inactive
same,outcome,[18],inactive
same,outcome,[6],inactive
same,Potency,[7],inactive
same,Potency,[8],inactive
same,outcome,[9],inactive
same,Potency,[10],inactive
same,Potency,[11],inactive
same,Potency,[12],inactive
COC(=O)[C@H](Cc1ccccc1)NC(=O)[C@@H](N)CC(=O)O (H-Asp-Phe-OMe),Potency,[1],inactive
same,Potency,[2],inactive
same,Potency,[13],inactive
same,Potency,[14],inactive
same,Potency,[3],inactive
same,outcome,[4],inactive
same,Potency,[5],inactive
same,outcome,[17],inactive
same,outcome,[18],inactive
same,outcome,[6],inactive
same,Potency,[7],inactive
same,Potency,[8],inactive
same,outcome,[9],inactive
same,Potency,[10],inactive
same,Potency,[11],inactive
same,Potency,[12],inactive
Cc1cc(=O)[nH]c(=S)[nH]1,Potency,[1],inactive
same,Potency,[2],inactive
same,Potency,[13],inactive
same,Potency,[14],inactive
same,Potency,[15],inactive
same,Potency,[16],inactive
same,Potency,[3],inactive
same,outcome,[4],inactive
same,Potency,[5],inactive
same,outcome,[17],inactive
same,outcome,[18],inactive
same,outcome,[6],inactive
same,Potency,[7],inactive
same,Potency,[8],inactive
same,outcome,[9],inactive
same,Potency,[10],inactive
same,Potency,[11],inactive
same,Potency,[12],inactive
NNC(=O)c1ccncc1,Potency,[1],inactive
same,Potency,[2],inactive
same,Potency,[13],inactive
same,Potency,[14],inactive
same,Potency,[15],inactive
same,Potency,[16],inactive
same,Potency,[3],inactive
same,Potency,[19],inactive
same,outcome,[4],inactive
same,Potency,[5],inactive
same,outcome,[17],inactive
same,outcome,[6],inactive
same,"activity change, positive = activation",[20]; at 42.5 µM (top of the series),-2.18% (inactive) and 2.7% (inactive)
same,"activity change, positive = activation",[20]; at 92.4 µM (top of the series),-1.91% (inactive)
same,Potency,[7],inactive
same,Potency,[8],inactive
same,outcome,[9],inactive
same,Potency,[10],inactive
same,Potency,[11],inactive
same,Potency,[12],inactive
CCCCOC(=O)CC(CC(=O)OCCCC)(OC(C)=O)C(=O)OCCCC,Potency,[2],inactive
same,Potency,[13],inactive
same,Potency,[14],inactive
same,Potency,[15],inactive
same,Potency,[16],17.4 µM (active) and 27.3 µM (active)
same,Potency,[3],inactive
same,Potency,[19],inactive and 24.6 µM (active)
same,Potency,[5],inactive
same,outcome,[17],inactive
same,outcome,[18],inactive
same,outcome,[6],inactive
same,"activity change, positive = activation",[20]; at 42.5 µM (top of the series),-18.7% (inactive)
same,"activity change, positive = activation",[20]; at 92.4 µM (top of the series),-11.9% (inactive) and -24.8% (inactive)
same,Potency,[7],inactive
same,Potency,[8],inactive
same,outcome,[9],inactive
same,Potency,[10],inactive
same,Potency,[11],inactive
same,Potency,[12],inactive
O=c1cc[nH]c(=S)[nH]1,Potency,[1],inactive
same,Potency,[2],inactive
same,Potency,[13],inactive
same,Potency,[14],inactive
same,Potency,[15],inactive
same,Potency,[16],inactive
same,Potency,[3],inactive
same,Potency,[19],inactive
same,outcome,[4],inactive
same,Potency,[5],inactive
same,outcome,[17],inactive
same,outcome,[18],inactive
same,outcome,[6],inactive
same,"activity change, positive = activation",[20]; at 42.5 µM (top of the series),7.5% (inactive)
same,"activity change, positive = activation",[20]; at 92.4 µM (top of the series),16.5% (inactive) and 3.21% (inactive)
same,Potency,[7],inactive
same,Potency,[8],inactive
same,outcome,[9],inactive
same,Potency,[10],inactive
same,Potency,[11],inactive
same,Potency,[12],inactive
